# Screening data deposited in PubChem by National Center for Advancing Translational Sciences (NCATS).
# The list is not random: actives were taken first. Their share in the collection is about 21%.
# NS1 inh: blocks influenza NS1 protein function; Potency, µM (highest dose often 46.1 µM); hit rate 0.4% among 270,000; AID 2326; calls by dose curve; also: actives are rising curves; nearly all actives have a fitted effect of over 50% in size
#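 Read-out: OD600 growth recovery of NS1-expressing budding yeast. Cells grown overnight at 30C in -URA glucose medium, washed, resuspended and diluted 1:100 in 2% galactose assay medium, pH 6.0. Same strain lacking NS1 served as positive control.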
# Pf growth 96h: inhibits malaria parasite growth, 96 h; P. falciparum luciferase reporter growth, 96 h; AID 504834; hit rate 6.9% among 320,000; Potency, µM (series often up to 28.7 µM), most hits filed as inhibitors
#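 Two parasite generations (96 h, 37 C, 5% CO2) of compound exposure in infected erythrocytes (0.05% parasitemia, 2% hematocrit). Luciferase-reporter P. falciparum; decreased luminescence indicates inhibited growth, aimed at apicoplast-acting delayed death.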
# Shiga toxin inh: blocks Shiga toxin action in Vero cells; Vero cells, Shiga toxin protein synthesis inhibition reporter; hit rate 9.2% among 290,000; inhibition, % at 38.7 µM; AID 2315; in the data active = inhibition mostly above about 28%, no sharp cut-off; inactive = mostly below about 43%
# Pf growth 48h: P. falciparum growth inhibition at 48 hours (one generation); P. falciparum luciferase growth in erythrocytes, 48 h; Potency, µM (titrated, usually from 28.7 µM), usual class: inhibitors; hit rate 5.9% among 310,000; AID 504832
#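 Cell-based growth assay: transgenic P. falciparum expressing firefly luciferase, cultured in red cells within RPMI 1640 containing 0.5% w/v Albumax, 24 mM bicarbonate and gentamycin. A drop in luciferase activity indicates inhibition.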
# CHX counter: counter-screen hit for Shiga toxin inhibitors, cycloheximide | max response, % | hit rate 12% among 300,000 | cell reporter, cycloheximide protein synthesis inhibition counterscreen; in the data active = max response mostly above about 13%, no sharp cut-off; inactive = mostly below about 14%; also: read at 38.3 µM for the half of the compounds with a filed dose
# Numbers stand for hits; – = inactive; ? = inconclusive; · = no result shown; + = active, no number; [ ] = dose if it differs, or a comment. Unless noted, calls follow the shape of the dose curve; as a rule, active = well fitted inhibition curve with a large enough effect; inconclusive = small, poorly fitted or top-dose-only effect, or another doubt; inactive = no such curve, though single readings can be large or run the other way.
SMILES,NS1 inh,Pf growth 96h,Shiga toxin inh,Pf growth 48h,CHX counter
CC(=O)Nc1ccc(NC(=O)N(c2ccccc2)c2ccccc2)cc1,–,–,–,–,–
CN(CC(=O)NC1CCCCCC1)S(=O)(=O)c1ccccc1,–,·,34.1,–,11.6
CCCCOC(=O)CCc1nc2ccccc2[nH]1,–,–,–,·,–
CCOC(=O)N1CCC(=NNC(=O)c2cc3ccccc3cc2O)CC1,?,?,–,–,–
CCCCCc1nnc(NC(=O)CN2C(=O)C3CCCCC3C2=O)s1 (configuration not stated),–,–,–,–,–
Cn1c(C[C@@H](O)c2nc3ccccc3n2C)nc2ccccc21,–,·,·,·,·
COc1ccc(CNC(=O)c2ccc3c(c2)N(C)C(=O)CS3=O)cc1 (configuration not stated),14.1µM,–,–,·,–
N/C(=N\OC(=O)c1ccccc1F)c1cccc([N+](=O)[O-])c1,–,12µM,56,–,39
Cc1c(C)c2ccc(O)c(CN3CCCC3)c2oc1=O,–,?,–,?,–
COC(=O)C(Cc1ccc(OC(=O)c2ccc(C(F)(F)F)cc2)cc1)N1Cc2ccccc2C1=O (configuration not stated),–,–,69,–,43
OCC(Cc1ccccc1)Nc1c2ccccc2nc2ccccc12 (configuration not stated),–,?,–,2.62µM,–
CC(C)(C)NC(=S)N/N=C/c1cc(Br)c(O)c(Br)c1,–,7.38µM,–,?,–
O=C(CCC(=O)Nc1ccccc1)NNC(=O)c1cccs1,–,–,–,–,–
O=C(Nc1ncccc1O)c1ccc(Oc2ccccc2)cc1,–,–,70.7,–,52.4
COc1ccccc1C(=O)Nc1ccc(Br)cc1C,–,?,62.7,–,29.2
CNc1oc(-c2ccc(C)cc2)nc1P(=O)(c1ccccc1)c1ccccc1,–,15µM,–,0.12µM,–
COc1cc(/C=N\NC(=O)c2ccc(-c3ccccc3)cc2)cc(Br)c1O,–,–,–,–,–
COc1cc(/C=C(\C#N)c2nc3ccc(C)cc3[nH]2)c([N+](=O)[O-])cc1OC,–,?,–,?,–
CNC(=O)/C(=N\O)c1ccccc1,–,9.3µM,45,–,–
CC1CCc2sc(NC(=S)NC(=O)c3ccccc3)c(C#N)c2C1 (configuration not stated),–,–,+,–,26
CN(C)CCCNc1ncnc2oc(-c3ccccc3)c(-c3ccccc3)c12,–,13µM,–,17µM,–
N#Cc1nc(-c2cccs2)oc1NCc1ccccc1,–,–,–,?,24.2
Cc1cc2oc(=O)cc(CN3CCCCC3C)c2cc1C(C)C (configuration not stated),–,?,–,15µM,–
Cc1ccc2c(c1)N(CC(=O)N1CCCCC1)C(=O)CO2,–,?,–,–,–
OCC1OC(n2cnc3c(=S)nc[nH]c32)C(O)C1O (configuration not stated),·,9.5µM,·,?,·
SMILES,NS1 inh,Pf growth 96h,Shiga toxin inh,Pf growth 48h,CHX counter
O=C(N/N=C/c1cn(-c2ccccc2)nc1-c1cccnc1)c1ccccc1,·,?,–,?,–
COc1ccc(C(C)=O)cc1COC(=O)c1cnc(Cl)c(Cl)c1,–,–,–,–,–
O=S(=O)(c1ccc(Cl)cc1)N1CCN(Cc2ccc(O)c3ncccc23)CC1,·,?,–,1.9µM,–
CC(=O)Nc1c(NCC(C)C)c2ccccc2oc1=O,–,?,–,?,–
CC(Sc1nc2cc([N+](=O)[O-])ccc2n1-c1cccc(C(F)(F)F)c1)C(=O)NC(N)=O (configuration not stated),–,0.66µM,–,0.59µM,–
Cc1cc(C(=O)OCC(=O)Nc2cccc(S(N)(=O)=O)c2)c2ccccc2n1,–,–,–,–,–
CCOc1ccccc1NC(=O)c1ccc(Cl)c(NC(=O)CC(c2ccccc2)c2ccccc2)c1,–,9.28µM,–,?,–
CC1=CC(=O)C=C(C)C1=NOc1ccc([N+](=O)[O-])cc1,·,–,–,?,–
Cc1ccc(C)c(-n2[nH]c3c4c(ccc3c2=O)C(=O)c2ccccc2C4=O)c1,–,–,–,–,–
O=C(O)CC1Oc2ccc(Cl)cc2NC1=O (configuration not stated),–,5.2µM,–,–,–
Nc1ccc2nc3c(=O)n(C4CCCCC4)c(=O)[nH]c3nc2c1,–,–,78,–,40
CC1=NN(C(N)=S)C(=O)C1N=Nc1cccc(Cl)c1 (configuration not stated),–,–,79,·,44
COc1cc(C(=O)OCC(=O)N(C)Cc2ccccc2)cc(OC)c1OC,–,?,–,?,–
CCn1c(O)c(/C=N/N=C/c2ccccc2)c2ccc(C3=NNC(=O)CC3)cc21,–,?,–,·,–
Cc1ccc(NC(=O)C2CCCN(S(=O)(=O)c3ccc4[nH]c(=O)ccc4c3)C2)c(C)c1 (configuration not stated),–,?,–,–,–
O=C(NC1CCCCC1)C(c1ccc(Cl)cc1)N(C(=O)c1ccccn1)c1cccnc1 (configuration not stated),–,–,–,–,–
CCn1c(SCC(=O)Nc2ccc(C(=O)OC)cc2)nc2cccnc21,–,?,–,–,–
O=C(N/N=C/c1ccc(OC(=O)c2ccccc2)c([N+](=O)[O-])c1)c1ccc(O)cc1,–,–,–,–,–
CCC(CC)NC(=O)c1cccc(Br)c1,·,–,–,–[5.75 µM],–
COc1ccc(/C=C(/NC(=O)c2ccccc2)c2nc3ccccc3[nH]2)cc1OC,–,?,–,?,–
O=C(NC1CC1)C1=C[C@@H](c2csc3ccccc23)C[C@@H](OCCCCO)O1,–,13.1µM,–,10.4µM,–
Cc1ccc(S(=O)(=O)N2CCCC(C(=O)NNCC(=O)Nc3cc(F)ccc3F)C2)cc1 (configuration not stated),·,?,–,–,–
CCC(C)(C)NC(=O)C(c1ccc(C)cc1)N(Cc1ccco1)C(=O)CCC(=O)Nc1nccs1 (configuration not stated),–,–,–,·,–
COc1ccc(-n2c(C)c(C)c3c(NCCN(C)C)ncnc32)cc1,–,–,–,·,–
Nc1c(-c2ccccc2)c(CN2CCOCC2)nn1-c1ccccc1,–,?,–,–,–
SMILES,NS1 inh,Pf growth 96h,Shiga toxin inh,Pf growth 48h,CHX counter
N#Cc1c(/N=C/c2ccco2)sc2c1CCCCC2,–,–,–,–,35
NC(N)=NCCN1CCCCCCC1,·,?,·,–,·
Clc1ccc(-c2nn3c(Cn4cnc5ccccc54)nnc3s2)c(Cl)c1,–,·,·,·,·
O=C(c1ccc(Cn2c(=S)[nH]c3ccc(N4CCOCC4)cc3c2=O)cc1)N1CCN(c2ccc(F)cc2)CC1,·,?,88,?,37
Cc1cc(C)n(-c2nc(-c3cccc(Cl)c3)cs2)n1,–,–,–,·,23
O=C1CCCC/C1=C\Nc1ccccc1C(=O)O,–,–,–,–,–
CCOc1ccc(NC(=O)c2ccc(CC)s2)c([N+](=O)[O-])c1,–,?,34,–,23
COC(=O)N/N=C(\C)c1ccc(Br)cc1,–,–,–,·,–
CC(C)c1nnc(NC(=O)CCc2ccccc2)s1,–,–,–,–,19
CCOC(=O)C1(Cc2cccc(F)c2)CCN(Cc2ccon2)CC1,–,?,–,–,–
COc1ccccc1NC(=O)CN1CCN(CC(=O)Nc2cc(C)ccc2OC)CC1,–,–,–,?,–
CC(C)C[C@H](NC(=O)[C@H](CC(C)C)NC(=O)[C@@H](Cc1c[nH]c2ccccc12)NC(=O)[C@H](Cc1ccccc1)NC(=O)[C@@H](Cc1c[nH]c2ccccc12)NC(=O)[C@H](CCC(N)=O)NC(=O)[C@H](CCC(N)=O)NC(=O)[C@@H]1CCCN1C(=O)[C@H](CCCCN)NC(=O)[C@@H]1CCCN1C(=O)[C@H](N)CCCN=C(N)N)C(N)=O,·,·,–,·,–
